PubChem BioAssay (Tox21)
Records with an inconclusive call do not appear. Activity calls are given as the source filed them. Unless noted, the call rests on the fitted dose curve; in most records, active means well fitted curve in the direction sought with a large enough effect in the repeat runs; inconclusive means weak or mixed curves; inactive means no such curve, though single readings can be large; an effect the other way counts as inactive or inconclusive.

What was measured:
[1] = qHTS assay to identify small molecule antagonists of the estrogen related receptor (ERR) signaling pathway from Tox21 library - cell viability counter screen (AID 1224834); further: nearly all actives have a fitted effect of over 30% in size
Procedure, shortened: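 ERR reporter cells, 2,000 per well, rested 6 h, then exposed to compound in DMSO for 17.5 hours at 37 C. Viability read as fluorescence after 30 min with CellTiter-Fluor.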

[2] = target: Luciferin 4-monooxygenase (Photinus pyralis) (UniProt P08659); test: qHTS assay to identify small molecule inhibitors of firefly luciferase (AID 1224835); further: nearly all actives have a fitted effect of over 25% in size
Procedure, shortened: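 Inhibition of purified Photinus luciferase is measured by luminescence. Substrate levels (D-luciferin, ATP) sit at their KM values. Each compound is tested in a concentration series.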

[3] = qHTS assay to identify small molecule agonists of the constitutive androstane receptor (CAR) signaling pathway - cell viability counter screen (AID 1224836); further: nearly all actives have a fitted effect of over 45% in size
Procedure, shortened: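 Fluorescence from CellTiter-Fluor indicates live cells after 23 h exposure. The human hepatoma line expresses hCAR and a CYP2B6-2.2kb reporter. Incubation medium contains 0.75 uM PK11195 (final).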

[4] = qHTS assay to identify small molecule antagonists of the constitutive androstane receptor (CAR) signaling pathway - cell viability counter screen (AID 1224837); further: nearly all actives have a fitted effect of over 45% in size
Procedure, shortened: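 HepG2 cells stably carrying hCAR and CYP2B6-2.2kb reporter, stimulated with 50 nM CITCO and compounds at 15 concentrations for 23 h at 37 C. Viability measured by CellTiter-Fluor fluorescence.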

[5] = target: Nuclear receptor subfamily 1 group I member 3 (Homo sapiens) (UniProt Q14994); test: qHTS assay to identify small molecule antagonists of the constitutive androstane receptor (CAR) signaling pathway (AID 1224838); further: nearly all actives have a fitted effect of over 40% in size
Procedure, shortened: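 HepG2 cells stably carrying hCAR and a CYP2B6-2.2kb luciferase reporter, seeded 4 hrs before compound (15 concentrations). Stimulated with 50 nM CITCO for 24 hr at 37 C. ONE-Glo luminescence read after 30 min at room temperature.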

[6] = target: Nuclear receptor subfamily 1 group I member 3 (Homo sapiens) (UniProt Q14994); test: qHTS assay to identify small molecule agonists of the constitutive androstane receptor (CAR) signaling pathway (AID 1224839); further: nearly all actives have a fitted effect of over 15% in size; further: potency means the concentration at half of the fitted maximal effect
Procedure, shortened: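 Stable hCAR/CYP2B6-2.2kb HepG2 line in DMEM with 10% FBS; compounds (15 concentrations) and 0.75 uM PK11195 final, 24 h at 37 C/5% CO2, then ONE-Glo luminescence after 30 min.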

[7] = qHTS assay to identify small molecule antagonists of the estrogen related receptor signaling pathway with the pleiotropic PPARgamma coactivator (PGC) from Tox21 10K library - cell viability counter screen (AID 1224840; active means well fitted cell-killing curve with a large enough effect in the repeat runs, not every such curve was filed as active; further: nearly all actives have a fitted effect of over 40% in size)
Procedure, shortened: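 PGC/ERR cells (2,000/well) plated 6 h, then compound-treated for 17.5 h at 37 C. Viability measured by CellTiter-Fluor fluorescence after 30 min at 37 C, multiplexed with the pathway assay.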

[8] = qHTS assay to identify small molecule agonists of the hypoxia (HIF-1) signaling pathway - cell viability counter screen (AID 1224844; calls by dose curve; further: nearly all actives have a fitted effect of over 50% in size)
Procedure, shortened: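 HRE-bla ME-180 cells, 2,000/well in 0.5% dialyzed FBS medium, treated 17 h at 37C with compounds. Viability read in the same wells as the bla reporter, by CellTiter-Glo luminescence after 30 min at room temperature.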

[9] = qHTS assay to identify small molecule agonists of the hypoxia (HIF-1) signaling pathway (AID 1224846; active means well fitted activation curve with a large enough effect in the signal ratio in the repeat runs, not every such curve was filed as active; the % refers to the signal ratio)
Procedure, shortened: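 HRE-bla ME-180 beta-lactamase reporter cells in medium with 0.5% dialyzed FBS, pre-incubated 5 h then exposed to compounds 17 h at 37C, 5% CO2; reporter induction read with CCF4-AM FRET substrate.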

[10] = qHTS assay to identify small molecule agonists of H2AX - cell viability counter screen (AID 1224847; calls by dose curve; further: top concentration of the series differs between compounds; nearly all actives have a fitted effect of over 30% in size)
Procedure, shortened: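 Viability of CHO-K1 (wild type) cells after 3 hr compound exposure was measured by CellTiter-Glo luminescence.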

[11] = qHTS RealTime-Glo MT Cell Viability Assay in HepG2 cells - 24 hour (AID 1224867); further: nearly all actives have a fitted effect of over 50% in size
Procedure, shortened: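 HepG2 cells were seeded at 600 cells/well together with NanoLuc luciferase and a cell-permeant prosubstrate, preincubated 5 h at 37 C/5% CO2, then pin-dosed with compounds in DMSO. Nonlytic luminescence from viable cells was read at each time point.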

[12] = qHTS RealTime-Glo MT Cell Viability Assay in HEK293 cells - 32 hour (AID 1224868); further: top concentration of the series differs between compounds; nearly all actives have a fitted effect of over 50% in size
Procedure, shortened: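 HEK293 cells were seeded at 600 cells/well together with NanoLuc luciferase and cell-permeant prosubstrate, preincubated 5 h at 37 C/5% CO2, then given compound in DMSO by pintool. Luminescence from viable-cell prosubstrate reduction was read repeatedly over 40 h.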

[13] = target: Thyrotropin receptor (Homo sapiens) (UniProt P16473); test: qHTS assay to identify small molecule agonists of the thyroid stimulating hormone receptor (TSHR) signaling pathway (AID 1224843; calls by dose curve; further: nearly all actives have a fitted effect of over 45% in size)
Procedure, shortened: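 HEK293 cells stably bearing the thyrotropin receptor were plated at 800 cells/well and challenged with compound (30 min, RT). Accumulated cAMP was quantified via cAMP-d2 competing for cryptate-tagged antibody.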

[14] = qHTS assay to identify small molecule agonists of H2AX (AID 1224845; active means well fitted activation curve with a large enough effect in the signal ratio in the repeat runs, not every such curve was filed as active; the % refers to the signal ratio)
Procedure, shortened: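 Phospho-H2AX Ser139 measured by HTRF (ex 320 nm; em 665 and 620 nm) after 24 hr antibody incubation. Compounds, 15 concentrations, 0.76% DMSO, were applied to CHO-K1 cells for 3hr at 37C before lysis.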

[15] = A CellTox Green Cytotoxicity Assay to monitor cytotoxicity in HEK293 cells - 0 hour (AID 1224869); further: nearly all actives have a fitted effect of over 50% in size
Procedure, shortened: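 HEK293 cells, 600/well, were preincubated 5 hours and then exposed to compounds at 37 C for up to 40 hours. A cell-impermeant cyanine dye staining dead-cell DNA was read by fluorescence at 0, 8, 16, 24, 32 and 40 h time points.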

[16] = qHTS RealTime-Glo MT Cell Viability Assay in HepG2 cells - 40 hour (AID 1224870); further: nearly all actives have a fitted effect of over 50% in size
Procedure, shortened: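 Real-time viability: cells seeded at 600 per well together with NanoLuc and cell-permeant prosubstrate, compounds added after 5 h incubation. Luminescence tracked at 0, 8, 16, 24, 32 and 40 h of exposure.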

[17] = qHTS assay to identify small molecule antagonists of the estrogen related receptor signaling pathway with the pleiotropic PPARgamma coactivator (PGC) from Tox21 10K library (AID 1224841; call rule not given here)
Procedure, shortened: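 PGC/ERR cell line, 2,000 cells/well, pre-incubated 6 hours at 37 C, then exposed to compounds for 18 hours at 37 C; luciferase read with One-Glo luminescence after 30 min at room temperature.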

[18] = qHTS assay to identify small molecule agonists of the estrogen related receptor signaling pathway with the pleiotropic PPARgamma coactivator (PGC) from Tox21 10K library (AID 1224842); further: nearly all actives have a fitted effect of over 15% in size
Procedure, shortened: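 Luminescence from One-Glo (30 min, room temperature) measured after PGC/ERR cells had 18 h at 37 C with pinned compound (23 nL in DMSO). Cells had been seeded at 2,000 per well and pre-incubated 6 h.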

[19] = qHTS assay to identify small molecule agonists of the estrogen related receptor (ERR) signaling pathway from Tox21 library (AID 1224849; calls by dose curve; further: nearly all actives have a fitted effect of over 15% in size); details: ERR reporter cell line, ONE-Glo luciferase, 18 h; at 92.4 µM (top of the series) unless noted
Procedure, shortened: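 ERR reporter cells (NTP line) pre-incubated 6 hours at 37 C, then exposed to compounds for 18 hours at 37 C. ONE-Glo luciferase luminescence was read after 30 minutes at room temperature.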

[20] = qHTS assay to identify small molecule antagonists of the estrogen related receptor (ERR) signaling pathway from Tox21 library (AID 1224848); further: nearly all actives have a fitted effect of over 50% in size
Procedure, shortened: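 Reading was by luminescence 30 min after ONE-Glo addition. Before that, ERR cells at 2,000 per well had rested 6 h at 37 C/5% CO2 and then received pin-tooled compounds in DMSO for 18 h at 37 C.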
On the % scale 0 is the no-effect control and ±100 the full control effect.

Sequence of Luciferin 4-monooxygenase (Photinus pyralis) (P08659 whole entry, looked up): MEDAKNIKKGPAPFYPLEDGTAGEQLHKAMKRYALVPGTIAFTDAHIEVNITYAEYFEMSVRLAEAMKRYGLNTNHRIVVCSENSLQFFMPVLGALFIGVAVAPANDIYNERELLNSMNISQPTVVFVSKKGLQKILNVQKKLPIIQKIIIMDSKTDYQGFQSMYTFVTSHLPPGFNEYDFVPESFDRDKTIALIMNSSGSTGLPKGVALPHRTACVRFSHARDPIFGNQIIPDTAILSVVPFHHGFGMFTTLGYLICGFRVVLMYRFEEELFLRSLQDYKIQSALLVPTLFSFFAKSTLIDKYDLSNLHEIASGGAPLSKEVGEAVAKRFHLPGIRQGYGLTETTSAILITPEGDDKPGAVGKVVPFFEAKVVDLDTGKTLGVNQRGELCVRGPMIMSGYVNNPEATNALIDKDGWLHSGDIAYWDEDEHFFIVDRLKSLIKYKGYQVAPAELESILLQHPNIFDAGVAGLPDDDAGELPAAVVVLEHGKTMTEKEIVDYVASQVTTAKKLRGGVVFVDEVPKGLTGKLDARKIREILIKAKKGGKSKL
Sequence of Thyrotropin receptor (Homo sapiens) (P16473 whole entry, looked up): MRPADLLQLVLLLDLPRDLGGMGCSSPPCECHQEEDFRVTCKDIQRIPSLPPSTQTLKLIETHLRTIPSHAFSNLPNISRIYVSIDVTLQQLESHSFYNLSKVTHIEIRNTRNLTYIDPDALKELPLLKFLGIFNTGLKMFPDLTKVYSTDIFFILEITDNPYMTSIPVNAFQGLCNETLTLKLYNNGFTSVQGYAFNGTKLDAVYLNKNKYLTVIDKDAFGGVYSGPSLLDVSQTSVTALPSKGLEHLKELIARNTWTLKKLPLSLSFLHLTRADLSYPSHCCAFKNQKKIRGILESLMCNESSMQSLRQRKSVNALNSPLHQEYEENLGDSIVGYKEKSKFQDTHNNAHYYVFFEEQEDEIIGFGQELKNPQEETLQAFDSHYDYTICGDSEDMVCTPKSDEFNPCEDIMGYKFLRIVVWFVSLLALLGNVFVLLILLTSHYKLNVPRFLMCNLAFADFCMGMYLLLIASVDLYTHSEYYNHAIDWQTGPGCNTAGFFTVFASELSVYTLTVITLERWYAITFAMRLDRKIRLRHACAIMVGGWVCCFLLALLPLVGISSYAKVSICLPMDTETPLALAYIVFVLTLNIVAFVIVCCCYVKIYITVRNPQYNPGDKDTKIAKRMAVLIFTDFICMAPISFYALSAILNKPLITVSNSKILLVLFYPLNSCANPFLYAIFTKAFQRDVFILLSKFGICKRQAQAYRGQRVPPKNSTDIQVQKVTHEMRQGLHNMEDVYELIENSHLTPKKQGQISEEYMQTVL
Sequence of Nuclear receptor subfamily 1 group I member 3 (Homo sapiens) (Q14994 whole entry, looked up): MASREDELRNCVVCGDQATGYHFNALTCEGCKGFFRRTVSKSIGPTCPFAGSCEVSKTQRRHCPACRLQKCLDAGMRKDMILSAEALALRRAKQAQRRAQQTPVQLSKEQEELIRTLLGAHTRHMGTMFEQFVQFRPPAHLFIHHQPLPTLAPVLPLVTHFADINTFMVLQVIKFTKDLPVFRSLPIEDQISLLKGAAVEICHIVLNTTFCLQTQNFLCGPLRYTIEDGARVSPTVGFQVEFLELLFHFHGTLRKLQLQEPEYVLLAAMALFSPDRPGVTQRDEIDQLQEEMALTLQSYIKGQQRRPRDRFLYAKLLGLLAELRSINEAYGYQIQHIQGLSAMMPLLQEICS

CCOP(=S)(OCC)SCSP(=S)(OCC)OCC
active: Potency [6] 27.3 µM
inactive: Potency [1] | Potency [2] | Potency [3] | Potency [4] | Potency [5] | Potency [7] | Potency [8] | outcome [9] | Potency [10] | Potency [11] | Potency [12]

CCCCOC(=O)c1ccccc1C(=O)O
inactive: Potency [1] | Potency [2] | Potency [3] | Potency [4] | Potency [5] | Potency [6] | Potency [7] | Potency [13] | Potency [14] | outcome [9] | Potency [10] | Potency [11] | Potency [12] | Potency [15] | Potency [16]

N#CC(O)c1ccccc1 (stereo unspecified)
inactive: Potency [1] | Potency [2] | Potency [3] | Potency [4] | Potency [5] | Potency [6] | Potency [7] | Potency [8] | Potency [14] | outcome [9] | Potency [10] | Potency [11] | Potency [12] | Potency [15] | Potency [16]

CC(Cl)(Cl)[N+](=O)[O-]
inactive: Potency [1] | Potency [2] | Potency [3] | Potency [4] | Potency [5] | Potency [6] | Potency [17] | outcome [18] | Potency [13] | Potency [8] | Potency [14] | outcome [9] | Potency [10] | activity change, positive = activation [19] 2.67% | Potency [11] | Potency [12] | Potency [15] | Potency [16]

O=C1OC(CCN2CCCCC2)OC1(c1ccccc1)c1ccccc1 (stereo unspecified)
inactive: Potency [1] | Potency [2] | Potency [3] | Potency [4] | Potency [5] | Potency [6] | Potency [7] | Potency [8] | outcome [9] | Potency [10] | Potency [11] | Potency [12] | Potency [15] | Potency [16]

CC1(C)CON(Cc2ccccc2Cl)C1=O
active: Potency [6] 48.6 µM
inactive: Potency [1] | Potency [2] | Potency [3] | Potency [4] | Potency [5] | Potency [7] | Potency [8] | Potency [14] | outcome [9] | Potency [10] | Potency [11] | Potency [12] | Potency [15] | Potency [16]

C=C(C)CN(CC)c1c([N+](=O)[O-])cc(C(F)(F)F)cc1[N+](=O)[O-]
inactive: Potency [1] | Potency [2] | Potency [3] | Potency [4] | Potency [5] | Potency [6] | Potency [17] | outcome [18] | Potency [8] | Potency [14] | Potency [20] | activity change, positive = activation [19] 1.77% | Potency [11] | Potency [12] | Potency [15] | Potency [16]

Cc1ccccc1CO[C@@H]1C[C@@]2(C(C)C)CC[C@]1(C)O2
inactive: Potency [1] | Potency [2] | Potency [3] | Potency [4] | Potency [5] | Potency [6] | Potency [7] | Potency [8] | outcome [9] | Potency [11] | Potency [12] | Potency [15]

Cc1cnc[nH]1
inactive: Potency [1] | Potency [2] | Potency [3] | Potency [4] | Potency [5] | Potency [6] | Potency [13] | Potency [8] | Potency [14] | outcome [9] | Potency [10] | Potency [11] | Potency [12] | Potency [16]
